# High-throughput results (PubChem BioAssay)
# CRFBP-R2 block: antagonists of CRF-BP/CRF-R2 complex, primary screen, cell-based, HEK293, calcium dye fluorescence, uHTS; 0.59% of 350,000 active; CRF-induced calcium fluorescence; inhibition, % at 11.8 µM;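 active = inhibition of the ligand-induced calcium signal above about 50% at the single tested concentration, limit read from the data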
# MEKK2 WT-MEK5: modulators of MEK5 binding to wildtype MEKK2, primary screen, biochemical, multiplex bead flow cytometry, Alexa488-MEK5; Alexa488-MEK5 binding to MEKK2 WT; actives lie on both sides; binding response (% of control), % at 10 µM; 1.1% of 290,000 active; AID 1531, 2009; in the data active = binding response below about 67% or above about 130%
# MEKK3 PB1 HTS: modulators of MEKK3-MEK5 PB1 binding, primary screen, biochemical, wildtype MEKK3, multiplex bead flow cytometry, Alexa488-MEK5 | bead-based flow cytometry, Alexa488-MEK5 binding to MEKK3; actives lie on both sides; 0 = blocked by unlabeled MEK5, 100 = vehicle | binding response (% of control), % at 10 µM | 1.4% of 290,000 active | AID 1529, 2009;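 active = binding response more than 3 SD above or below the average of its plate-row segment, actives on both sides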;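 also: Alexa488 bead fluorescence after subtracting the streptavidin-only scavenger bead signal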
# MEKK2mut PB1 HTS: MEK5 binding signal on mutant MEKK2 PB1, primary screen, biochemical, multiplex bead flow cytometry, Alexa488-MEK5 | Alexa488-MEK5 binding to MEKK2 mutant | AID 1530, 2009 | percent response, % at 10 µM | 0.35% of 290,000 active; in the data active = percent response above about 24%, passing the limit was not always enough
# ABCB6 inh 2: ABCB6 transporter inhibitors, primary screen, K562-ABCB6 cells, flow cytometry, MLPCN library; ATP-binding cassette sub-family B member 6 (Homo sapiens), Q9NP58; K562-ABCB6 porphyrin accumulation, 1 h; active compounds read low; fluorescence ratio to DMSO, % at 10 µM; 0.19% of 360,000 active; AID 602162, 2011;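 active = fluorescence ratio to DMSO below 75%, the collection mean minus 3 SD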;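 also: signal is porphyrin accumulated inside mitochondria; 100% equals median channel fluorescence of DMSO control wells; lower ratio means ABCB6 inhibition with less porphyrin fluorescence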
# Target sequence (Q9NP58 whole entry, looked up): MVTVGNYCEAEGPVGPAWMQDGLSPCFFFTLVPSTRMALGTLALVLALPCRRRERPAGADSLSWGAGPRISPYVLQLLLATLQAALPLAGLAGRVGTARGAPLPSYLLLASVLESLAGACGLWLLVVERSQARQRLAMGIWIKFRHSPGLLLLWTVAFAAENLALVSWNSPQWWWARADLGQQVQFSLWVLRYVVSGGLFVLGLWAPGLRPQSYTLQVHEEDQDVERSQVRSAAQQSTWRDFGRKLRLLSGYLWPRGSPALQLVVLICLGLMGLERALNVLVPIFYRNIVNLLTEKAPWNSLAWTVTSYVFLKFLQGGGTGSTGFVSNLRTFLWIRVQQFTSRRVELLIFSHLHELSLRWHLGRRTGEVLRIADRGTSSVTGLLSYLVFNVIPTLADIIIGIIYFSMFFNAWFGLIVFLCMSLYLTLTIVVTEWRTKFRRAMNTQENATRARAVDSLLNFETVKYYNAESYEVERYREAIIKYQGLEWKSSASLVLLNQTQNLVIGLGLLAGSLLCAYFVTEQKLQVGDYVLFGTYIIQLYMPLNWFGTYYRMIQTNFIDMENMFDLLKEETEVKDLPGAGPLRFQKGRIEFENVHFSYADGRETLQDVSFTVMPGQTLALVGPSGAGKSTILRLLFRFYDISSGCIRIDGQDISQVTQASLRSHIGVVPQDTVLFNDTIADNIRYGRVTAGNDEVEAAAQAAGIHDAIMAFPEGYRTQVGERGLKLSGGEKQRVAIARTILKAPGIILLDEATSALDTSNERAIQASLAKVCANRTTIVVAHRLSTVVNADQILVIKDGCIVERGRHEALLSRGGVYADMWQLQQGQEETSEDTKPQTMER
# CRFR2-BP ag: agonists of CRF-BP/CRF-R2 complex, primary screen, cell-based, HEK293, calcium dye fluorescence, uHTS. CRF-binding protein / CRF receptor 2 complex (human). calcium dye fluorescence (FLIPR); percent of saturating CRF peptide response. activation, % at 13.2 µM. 0.46% of 350,000 active. AID 588473, 2011;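 active = activation of at least 50%, plus an integration ratio under a set limit after plate pattern correction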;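 also: plate controls were neutral control wells without compound for no effect and CRF at EC100 for full effect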
# * hit, by the source's call; / = not tested or not shown; ! = not confirmed by another sample. Sampled rows, rich in hits. Any-hit rate of the full collection: about 2.9%.
SMILES,CRFBP-R2 block,MEKK2 WT-MEK5,MEKK3 PB1 HTS,MEKK2mut PB1 HTS,ABCB6 inh 2,CRFR2-BP ag
COc1ccc(/C=C2/SC(=O)N(NS(=O)(=O)c3ccccc3)C2=S)cc1OC,52.4*,100.0,103.0,2.0,104.0,-0.4
CC(C)(C)OC(=O)NC(Cc1ccccc1)C(=O)N1CCC(C(=O)NCC(=O)Nc2ccc(F)cc2)CC1 (stereo not drawn),66.7*,100.0,98.0,-1.0,122.0,6.7
CCOC(=O)c1ccccc1NC(=O)COC(=O)c1ccc(OCC(=O)N2CCOCC2)c(OCC)c1,4.5,/,/,/,97.0,-0.1
O=C(NCc1ccccn1)C1CCN(S(=O)(=O)c2cnc[nH]2)CC1,62.6*,/,/,/,94.0,0.3
CCc1ccc(S(=O)(=O)/N=C2\C=C(Nc3ccc(O)cc3)C(=O)c3ccccc32)cc1,140.1*,94.0,101.0,-7.0,100.0,-3.4
Cc1c(-n2cc(C(=O)c3cc(F)ccc3O)cc(C#N)c2=O)c(=O)n(-c2ccccc2)n1C,-10.1,73.0,69.0,-11.0,99.0,51.1*
C=CCOc1ccc(C2=NOC(C(=O)Nc3ccc4c(c3)OCCO4)C2)cc1 (stereo not drawn),-9.5,102.0,100.0,0.0,101.0,-0.5
CCNC(=S)N(CCCN(C)C)Cc1cc2cc3c(cc2[nH]c1=O)OCCO3,4.3,105.0,103.0,4.0,93.0,0.1
O=C(NC1CCCC1)c1nc2c(nnn2Cc2ccccc2Cl)c(=O)[nH]1,6.2,101.0,103.0,2.0,104.0,-0.9
C=CCNC(=O)COC(=O)/C=C/c1cccs1,-27.9,95.0,95.0,-3.0,101.0,3.1
COc1ccc(N2C(=O)CC(c3ccc([N+](=O)[O-])cc3)C2=O)cc1 (stereo not drawn),63.4*,105.0,106.0,5.0,96.0,2.2
O=C(CN1C(=O)COc2ccc(S(=O)(=O)N3CCOCC3)cc21)Nc1cccc(Cl)c1,-19.2,101.0,101.0,1.0,98.0,-1.4
C=CCC1(CC=C)CCCN1C(=O)C1CCC(=O)N(CCc2ccc(OC)cc2)C1 (stereo not drawn),7.3,96.0,95.0,-9.0,105.0,0.7
Oc1ccc(-c2nc3ccccc3s2)c(O)c1,-4.8,-2.0*,93.0,2.0,98.0,0.3
COc1ccc(-c2ccc(CN3C(C)C(=O)N(Cc4cn(Cc5ccco5)nn4)CCS3(=O)=O)cc2)cc1 (stereo not drawn),69.3*,/,/,/,95.0,-1.7
CCOC(=O)c1sc(-c2ccc(C(F)(F)F)cc2)nc1O,53.5*,98.0,98.0,2.0,103.0,57.9*
COc1cccc(CNc2nc(-c3cccnc3)nc3ccccc23)c1,95.7*,113.0,112.0,4.0,103.0,-2.3
CCOC(=O)c1cn(Cc2ccccc2)c(C(=O)OC(C)(C)C)c1O,-1.5,108.0,103.0,6.0,97.0,62.1*
O=[N+]([O-])c1ccccc1-c1ccc(/C=N/n2cnnc2)o1,-4.2,109.0,104.0,6.0,97.0,1.8
COc1cc(OC)cc(-c2c(-c3cccs3)c3cc(-c4cnc(OC)nc4)ccc3n2C)c1,20.0,/,/,/,100.0,-0.7
NCC[C@H](O)C(=O)N[C@@H]1C[C@H](N)[C@@H](O[C@H]2O[C@H](CN)[C@@H](O)[C@H](O)[C@H]2O)[C@H](O)[C@H]1O[C@H]1O[C@H](CO)[C@@H](O)[C@H](N)[C@H]1O,64.3*,99.0,103.0,-4.0,101.0,-1.2
O=C(COC(=O)Cn1cnc2ccccc21)Nc1ccc(OC(F)F)cc1,-0.6,/,/,/,102.0,-2.0
O=C(COC(=O)C1CC2CCCC(C1)C2=O)Nc1cccc(F)c1 (stereo not drawn),12.2,/,/,/,97.0,-0.7
CC(O)CN(CC(C)O)c1ccc2c(c1)Cc1cc([N+](=O)[O-])ccc1-2 (stereo not drawn),-187.2,/,/,/,181.0,196.8*
O=C(Nc1cc(C(F)(F)F)cc(C(F)(F)F)c1)Nc1cnn(-c2ccc([N+](=O)[O-])cc2)c1C(F)(F)F,-29.3,127.0,104.0,8.0,92.0,58.2*
